Laboratory results reported in publication PMC8384837, “Expanding the binding specificity for RNA recognition by a PUF domain”.

Assays:
Test in all cases: yeast three-hybrid, YBZ-1, SC-Leu-His + 0.5 mM 3-AT, 4 days
Details in all cases: tags: N-Gal4 AD-HA kept; label: inside an RPR1-promoter hybrid RNA with tandem MS2 sites; ssRNA
PUM1 PUF domain R5-MHS = PUM1 PUF domain R5-MHS (Homo sapiens, UniProt Q14671 828-1176, C1007M;R1008H;Q1011S)
Summary of the method: (§1)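 The interaction score is the log change in how often each variant appears, from input to selection. Frequencies came from PCR-amplified, Illumina-sequenced repeat regions of Pumilio-1 PUF domain libraries grown in strain YBZ-1 (LexA–MS2 coat fusion, HIS3 reporter) alongside matching RNA elements. Input plates were SC-Leu and selection plates were SC-Leu-His + 0.5 mM 3-AT, each for four days, and the log2 calculation used a pseudocount of 1 where a variant was absent.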

PUM1 PUF domain R3-FRT = PUM1 PUF domain R3-FRT (Homo sapiens, UniProt Q14671 828-1176, C935F;Q939T)
Summary of the method: as §1

PUM1 PUF domain R5-SKR = PUM1 PUF domain R5-SKR (Homo sapiens, UniProt Q14671 828-1176, C1007S;R1008K;Q1011R)
Summary of the method: as §1

PUM1 PUF domain R5-RNV = PUM1 PUF domain R5-RNV (Homo sapiens, UniProt Q14671 828-1176, C1007R;R1008N;Q1011V)
Summary of the method: as §1

PUM1 PUF domain R3-RSA = PUM1 PUF domain R3-RSA (Homo sapiens, UniProt Q14671 828-1176, C935R;R936S;Q939A)
Summary of the method: as §1

PUM1 PUF domain R7-GNG = PUM1 PUF domain R7-GNG (Homo sapiens, UniProt Q14671 828-1176, S1079G;E1083G)
Summary of the method: as §1

PUM1 PUF domain R5-AYY = PUM1 PUF domain R5-AYY (Homo sapiens, UniProt Q14671 828-1176, C1007A;R1008Y;Q1011Y)
Summary of the method: as §1

PUM1 PUF domain R1-RLN = PUM1 PUF domain R1-RLN (Homo sapiens, UniProt Q14671 828-1176, S863R;R864L;Q867N)
Summary of the method: as §1

PUM1 PUF domain R1-KFM = PUM1 PUF domain R1-KFM (Homo sapiens, UniProt Q14671 828-1176, S863K;R864F;Q867M)
Summary of the method: as §1

PUM1 PUF domain R5-DHG = PUM1 PUF domain R5-DHG (Homo sapiens, UniProt Q14671 828-1176, C1007D;R1008H;Q1011G)
Summary of the method: as §1

Chain of PUM1 PUF domain R5-MHS (Q14671 828-1176 C1007M/R1008H/Q1011S): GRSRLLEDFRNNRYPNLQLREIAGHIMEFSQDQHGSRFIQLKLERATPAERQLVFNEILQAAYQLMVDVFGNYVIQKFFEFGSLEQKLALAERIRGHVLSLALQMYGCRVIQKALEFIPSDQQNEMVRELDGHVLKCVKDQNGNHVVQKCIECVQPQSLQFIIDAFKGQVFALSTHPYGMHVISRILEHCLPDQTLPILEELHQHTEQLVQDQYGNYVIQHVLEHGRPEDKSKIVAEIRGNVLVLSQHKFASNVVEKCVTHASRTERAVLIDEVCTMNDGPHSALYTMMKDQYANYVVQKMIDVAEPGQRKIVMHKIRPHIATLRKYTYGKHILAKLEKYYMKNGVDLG
Chain of PUM1 PUF domain R5-RNV (Q14671 828-1176 C1007R/R1008N/Q1011V): as the sequence (Q14671 828-1176 C1007M/R1008H/Q1011S) above, with M180R, H181N, S184V counted along it
Chain of PUM1 PUF domain R1-RLN (Q14671 828-1176 S863R/R864L/Q867N): as the sequence (Q14671 828-1176 C1007M/R1008H/Q1011S) above, with S36R, R37L, Q40N, M180C, H181R, S184Q counted along it
Chain of PUM1 PUF domain R7-GNG (Q14671 828-1176 S1079G/E1083G): as the sequence (Q14671 828-1176 C1007M/R1008H/Q1011S) above, with M180C, H181R, S184Q, S252G, E256G counted along it
Chain of PUM1 PUF domain R5-DHG (Q14671 828-1176 C1007D/R1008H/Q1011G): as the sequence (Q14671 828-1176 C1007M/R1008H/Q1011S) above, with M180D, S184G counted along it
Chain of PUM1 PUF domain R1-KFM (Q14671 828-1176 S863K/R864F/Q867M): as the sequence (Q14671 828-1176 C1007M/R1008H/Q1011S) above, with S36K, R37F, Q40M, M180C, H181R, S184Q counted along it
Chain of PUM1 PUF domain R5-SKR (Q14671 828-1176 C1007S/R1008K/Q1011R): as the sequence (Q14671 828-1176 C1007M/R1008H/Q1011S) above, with M180S, H181K, S184R counted along it
Chain of PUM1 PUF domain R5-AYY (Q14671 828-1176 C1007A/R1008Y/Q1011Y): as the sequence (Q14671 828-1176 C1007M/R1008H/Q1011S) above, with M180A, H181Y, S184Y counted along it
Chain of PUM1 PUF domain R3-RSA (Q14671 828-1176 C935R/R936S/Q939A): as the sequence (Q14671 828-1176 C1007M/R1008H/Q1011S) above, with C108R, R109S, Q112A, M180C, H181R, S184Q counted along it
Chain of PUM1 PUF domain R3-FRT (Q14671 828-1176 C935F/Q939T): as the sequence (Q14671 828-1176 C1007M/R1008H/Q1011S) above, with C108F, Q112T, M180C, H181R, S184Q counted along it

For “GGCUAGAACUAGUGGAUCCCCCGGCGCCCGGCGGCUCGAGCCCGGGUAAGUGUGAAUAGUCUGCAUGCCGCCGGGCGCCAUGCCUGCAGGUCGACUCUAGAAAACAUG”, the binding signal (PUM1 PUF domain R5-MHS) was 2.4 log2 enrichment (interaction score).
With “GGCUAGAACUAGUGGAUCCCCCGGCGCCCGGCGGCUCGAGCCCGGGUAAGUGUAAGUAGUCUGCAUGCCGCCGGGCGCCAUGCCUGCAGGUCGACUCUAGAAAACAUG” the binding signal (PUM1 PUF domain R3-FRT) was 4.75 log2 enrichment (interaction score).
“GGCUAGAACUAGUGGAUCCCCCGGCGCCCGGCGGCUCGAGCCCGGGUAAGUGUCAAUAGUCUGCAUGCCGCCGGGCGCCAUGCCUGCAGGUCGACUCUAGAAAACAUG” was tested, and the binding signal (PUM1 PUF domain R5-SKR) was 5.88 log2 enrichment (interaction score) and the binding signal (PUM1 PUF domain R5-RNV) was 2.8 log2 enrichment (interaction score).
In the case of “GGCUAGAACUAGUGGAUCCCCCGGCGCCCGGCGGCUCGAGCCCGGGUAAGUGUAAUUAGUCUGCAUGCCGCCGGGCGCCAUGCCUGCAGGUCGACUCUAGAAAACAUG”, the binding signal (PUM1 PUF domain R3-RSA) is reported as 3.54 log2 enrichment (interaction score).
With “GGCUAGAACUAGUGGAUCCCCCGGCGCCCGGCGGCUCGAGCCCGGGUAAGUUUAAAUAGUCUGCAUGCCGCCGGGCGCCAUGCCUGCAGGUCGACUCUAGAAAACAUG” the binding signal (PUM1 PUF domain R7-GNG) was 5.55 log2 enrichment (interaction score).
In the case of “GGCUAGAACUAGUGGAUCCCCCGGCGCCCGGCGGCUCGAGCCCGGGUAAGUGUAAAUAGUCUGCAUGCCGCCGGGCGCCAUGCCUGCAGGUCGACUCUAGAAAACAUG”, the binding signal (PUM1 PUF domain R5-AYY) is reported as 3.24 log2 enrichment (interaction score).
With “GGCUAGAACUAGUGGAUCCCCCGGCGCCCGGCGGCUCGAGCCCGGGUAAGUGUAAAUCGUCUGCAUGCCGCCGGGCGCCAUGCCUGCAGGUCGACUCUAGAAAACAUG” the binding signal (PUM1 PUF domain R1-RLN) was 2.71 log2 enrichment (interaction score) and the binding signal (PUM1 PUF domain R1-KFM) was 4.3 log2 enrichment (interaction score).
“GGCUAGAACUAGUGGAUCCCCCGGCGCCCGGCGGCUCGAGCCCGGGUAAGUGUUAAUAGUCUGCAUGCCGCCGGGCGCCAUGCCUGCAGGUCGACUCUAGAAAACAUG” was tested, and the binding signal (PUM1 PUF domain R5-RNV) was 2.58 log2 enrichment (interaction score), the binding signal (PUM1 PUF domain R5-DHG) was 4.67 log2 enrichment (interaction score) and the binding signal (PUM1 PUF domain R5-MHS) was 5.58 log2 enrichment (interaction score).
In the case of “GGCUAGAACUAGUGGAUCCCCCGGCGCCCGGCGGCUCGAGCCCGGGUAAGUGUAAAUUGUCUGCAUGCCGCCGGGCGCCAUGCCUGCAGGUCGACUCUAGAAAACAUG”, the binding signal (PUM1 PUF domain R1-RLN) is reported as 2.1 log2 enrichment (interaction score).
